# NFkB transloc inh: blocks IL-1B driven NFkB nuclear translocation in HUVEC cells | AID 796 | HUVEC IL-1B NFkB p65 nuclear translocation imaging | 94,000 tested, 0.43% active | inhibition, % at 2 µM;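 active means inhibition above about 30% together with a positive call from visual inspection of the well image, limit read from the data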;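 further: nuclear over cytoplasmic p65 intensity ratio measured by imaging; 0% = IL-1B stimulated DMSO wells and 100% = unstimulated DMSO wells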
# Cav32 inh: blocks human Cav3.2 T-type calcium channel; O95180; Cav3.2-expressing cells, Fluo-4 calcium fluorescence FDSS; stronger effect = lower value; B-score at 10 µM; 100,000 tested, 4% active;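 active means single-dose well whose peak fluorescence ratio is a statistical outlier from its plate by either plate-standardised score or position-corrected B-score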
# NFkB transloc pot: enhances IL-1B driven NFkB nuclear translocation; HUVEC IL-1B NFkB p65 nuclear translocation imaging; activation, % at 2 µM; 94,000 tested, 0.3% active; AID 819;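 active means activation above 40%, about the mean plus 3 SD, also judged a hit on visual image review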;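 further: percent activation is computed from the nuclear over cytoplasmic p65 intensity ratio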
# HUVEC tox IL1B: HUVEC cytotoxicity counter-screen, IL-1B stimulated. HUVEC cell count loss, Hoechst imaging. cell count reduction, % at 2 µM. 94,000 tested, 0.41% active;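 active means cell count reduction more than 3 SD above the screen-wide mean, cut at about 70% in these data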;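 further: normalized per plate to untreated control cells as the no-loss baseline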
# The depositor's hits bear a star; . = not tested or not shown. In the library only some 4.4% were active in any assay of this set; here they are far more common.
SMILES,NFkB transloc inh,Cav32 inh,NFkB transloc pot,HUVEC tox IL1B
CCN1C(=O)CC(N2CCN(CC(=O)NC(C)C)CC2)C1=O (stereo not drawn),6,0.28,-6,-8
CCSc1ncc(Cl)c(C(=O)N(Cc2ccc(N(C)C)cc2)C2CCS(=O)(=O)C2)n1 (stereo not drawn),0,3.5*,0,4
COc1ccc(-c2onc(C)c2-c2ccc(C(=O)OC(C)C)o2)c(O)c1,.,-5.2*,.,.
CC(C)(C)NC(=O)CN(Cc1cccs1)C(=O)CCC(=O)Nc1nccs1,0,0.058,1,-8
CCOc1ccc(N2CC(C(=O)OCC(=O)NCc3ccccc3)CC2=O)cc1 (stereo not drawn),6,1.6,-6,-37
CCCCOc1ccccc1NC(=O)Cn1c(-c2nonc2N)nc2ccccc21,.,-4.2*,.,.
COc1ccc(/C=N/NC(=O)c2ccoc2C)cc1COc1ccc(Cl)cc1,-26,-6.5*,26,-9
Cc1cccc(N2CCN(C(=O)CCn3c(=S)[nH]c4cc5c(cc4c3=O)OCO5)CC2C)c1 (stereo not drawn),3,-4*,-3,-28
Cc1cc(Cl)ccc1OCC(=O)N1CCCCC1,-6,-0.094,6,-14
O=C(OCc1ccccc1Cl)c1ccc(-n2cnnc2)cc1,-14,0.56,14,-7
O=S(=O)(Nc1ccc2c(c1)oc1ccccc12)N1CCCC1,-1,-5.9*,1,7
Cc1noc(C)c1COC(=O)CCN1c2ccccc2Sc2ccccc21,6,-4.2,-5,-5
CC1(C)Cc2c(cnn2-c2ccccc2)-c2c1c1ccccc1n2CC(O)CCl (stereo not drawn),13,-0.17,-13,91*
COc1ccc(N2C(=O)C3CCCN3C2c2ccccc2Cl)cc1 (stereo not drawn),-10,0.42,10,-10
Cc1ccsc1C1Nc2ccc3ncccc3c2C2=C1C(=O)CC(C)(C)C2 (stereo not drawn),6,-3.9*,-6,-1
CCCN(CCC)c1nc2ccccc2nc1C(C#N)C(=O)OC(C)COC (stereo not drawn),7,-7.7*,-7,7
CC(C)(C)NC(=O)[C@@H]1C[C@@H]2CCCC[C@@H]2CN1C[C@@H](O)[C@H](Cc1ccccc1)NC(=O)[C@H](CC(N)=O)NC(=O)c1ccc2ccccc2n1,.,-5.6*,.,.
CC(=O)c1coc2ccc(OCCN3CCCCC3)cc12,-43,0.24,43*,-27
Cn1c(C(=O)N2CCCC(C(=O)NCc3ccc4c(c3)OCO4)C2)cc2sccc21 (stereo not drawn),-26,-2.6,26,8
Cc1ccc(C)c2c3c([nH]c12)-c1nonc1CC3,-16,-1.6,16,-18
COCCOC(=O)c1c(C)oc2ccc(NS(=O)(=O)c3ccc(C(=O)O)cc3)cc12,.,-0.028,.,.
COc1ccc(C2=NOC(C)(c3nnc(-c4ccc(Cl)cc4)o3)C2)cc1 (stereo not drawn),.,-0.42,.,.
Cc1ccc(/C=N/n2nnnc2N)cc1[N+](=O)[O-],8,-1.5,-8,5
COCCN1CCN(C(=O)c2ccc3c(c2)S(=O)(=O)c2ccccc2C3=O)CC1,.,0.93,.,.
COc1ccc(-c2nn(CC(=O)N(C)C)c(=O)c3ccccc23)cc1,.,0.68,.,.
SMILES,NFkB transloc inh,Cav32 inh,NFkB transloc pot,HUVEC tox IL1B
COC/C=C/C1=CC2=CC(=O)C(C)(O)C(=O)C2=CO1 (stereo not drawn),.,0.61,.,.
C#CCOCCOCCOCCNc1nc(N2CCN(C(=O)C([C@@H](C)CC)n3cc(C(N)CO)nn3)CC2)nc(N2CCN(C(=O)C([C@@H](C)CC)n3cc(C(N)COC(=O)C(F)(F)F)nn3)CC2)n1 (stereo partly drawn),.,0.51,.,.
COc1ccc(-n2c(Cc3cccn3C)nnc2SCC(=O)Nc2cccc(C)c2C)cc1,-6,-4*,6,-1
O=C(CN1CCN(c2ccc(F)cc2)CC1)Nc1nnc(-c2ccccc2)s1,.,0.16,.,.
CCO[C@@H]1OC(C(=O)NCc2nc3ccccc3[nH]2)=C[C@H](C)[C@H]1CCCO,.,1.5,.,.
C=CCNC(=O)NS(=O)(=O)c1ccc(C)cc1,-18,-1.1,18,-23
CCN(Cc1ccccc1)C(=O)CSc1nc(C)cc(C)c1C#N,-5,-4.1*,5,-27
C/C(=N\Nc1nc2c(s1)CCCC2)c1ccccc1,-26,-0.2,26,-14
O=C(CSc1nnc(-c2cc3ccccc3cc2O)n1Cc1ccco1)c1ccc(F)cc1,0,-4*,0,8
O=C(CC(c1ccccc1)c1ccccc1)Nc1ccc2c(c1)OCCO2,-20,-3.6*,20,-16
Cc1[nH]c2ccccc2c1Cc1nnc(SCc2ccccc2)o1,-11,-8.6*,11,3
CCOc1ccc(OCC)c(NC(=O)C2CCCN(S(=O)(=O)c3cnc[nH]3)C2)c1 (stereo not drawn),8,0.34,-8,-7

# Screens from PubChem.
